Results: PubChem BioAssay (EPA / NIEHS)
Calls of active or inactive are those of the source. The calls were made as follows: active = hit-call score of the fitted dose curve at least 0.9, where 1 is the maximum; inactive = score below 0.9.

assay: ATG_E_Box_CIS: Attagene CIS-FACTORIAL HepG2 Assay for human Enhancer Box (E-box) (AID 2282936); settings: HepG2 E-box cis-reporter transcription, actives raise or lower the signal
Experimental: ATG_CIS is a cell-based, multiplexed-readout assay that uses HepG2, a human liver cell line, with measurements taken at 24 hours after chemical dosing in a 24-well plate.ATG_E_Box_CIS is one of 52 assay component(s) measured or calculated from the ATG_CIS assay. It is designed to make measurements of mRNA induction, a form of inducible reporter, as detected with fluorescence intensity signals by Reverse transcription polymerase chain reaction (RT-PCR) and Capillary electrophoresis technology.Data from the assay component ATG_E_Box_CIS was analyzed into 1 assay endpoint. This assay endpoint, ATG_E_Box_CIS, was analyzed with bidirectional fitting relative to DMSO as the negative control and baseline of activity. Using a type of inducible reporter, measures of mRNA for gain or loss-of-signal activity can be used to understand the reporter gene at the transcription factor-level as they relate to the gene USF1. Furthermore, this assay endpoint can be referred to as a primary readout, because this assay has produced multiple assay endpoints where this one serves a reporter gene function. To generalize the intended target to other relatable targets, this assay endpoint is annotated to the dna binding intended target family, where the subfamily is basic helix-loop-helix protein.
Human liver HepG2 cells are transiently transfected with multiple reporter transcription units (MRTUs) in 6-well plates using FuGene 6 reagent (Roche; 3 ml FuGene/1 mg DNA). The MRTU constructs are regulated by a cis-regulating element (promoter). […] A major difference between the CIS and TRANS system is that in CIS activities of endogenous TFs are measured, whereas the TRANS assay evaluates changes in activities of exogenous, chimeric NR-Gal4 proteins. […] At the end of 24 hour incubation, total RNA was isolated using TriZol reagent (Invitrogen). The isolated RNA is then reverse-transcribed using oligo(dT) primer and Mo-MLV reverse transcriptase (Invitrogen) with DNAse I (Ambion) treatment for 30 min. The one-tenth of the produced cDNA was amplified by PCR using Taq DNA polymerase (Invitrogen) and two reporter sequence-specific primers. The PCR products were fluorescently labeled by primer extension with 6-arboxyfluorescein (6-FAM) 5'-labeled reporter sequence-specific primer (2 min at 95 C, 20 s at 68 C and 10 min at 72 C) and these products were digested with 5U of HpaI (New England Biolabs) for 2h at 37 C. The fragments were purified using Qiaquick PCR columns (Qiagen), analyzed on an ABI 3130xL genetic analyzer (Applied Biosystems) with peak positions identified by using a set of X-rhodamine (ROX)-labeled MapMarker1000 molecular weight standards (BioVentures). The raw capillary electrophoresis data was processed using Attagraph software (Attagene).

Row | Structure (SMILES) | outcome | AC50
1 | ClC(Cl)c1ccccc1 | inactive | 
2 | N#Cc1cc([N+](=O)[O-])ccc1N | inactive | 
3 | Cc1ccc(N)cc1N | inactive | 
4 | CCCCOCCOP(=O)(OCCOCCCC)OCCOCCCC | inactive | 
5 | CO/N=C(/C(=O)OC)c1ccccc1COc1ccccc1C |  | 100 µM (active)
6 | CCN(CC)C1CCCCC1 | inactive | 
7 | CC(O)C#N (stereo not given) | inactive | 
8 | O=S1(=O)OCC2C(CO1)C1(Cl)C(Cl)=C(Cl)C2(Cl)C1(Cl)Cl (stereo not given) |  | 26.5 µM (active)
9 | CCOP(=S)(Oc1ccc([N+](=O)[O-])cc1)c1ccccc1 (stereo not given) | inactive | 
10 | NNC(N)=S | inactive | 
11 | N#Cc1c(-c2ccc(Cl)cc2)[nH]c(C(F)(F)F)c1Br | inactive | 
12 | Nc1ccc(Cl)cc1 | inactive | 
13 | Cn1[nH]nnc1=S | inactive | 
14 | c1ccc2c(c1)Nc1ccccc1S2 | inactive | 
15 | CCOP(=S)(OCC)SCSc1ccc(Cl)cc1 | inactive | 
16 | CCCCN(CC)C(=O)SCCC | inactive | 
17 | OCC(F)(F)OC(F)(F)C(F)(F)OC(F)(F)C(F)(F)OC(F)(F)CO | inactive | 
18 | CN(C)C(=O)Cl | inactive | 
19 | O=P(OCC(Br)CBr)(OCC(Br)CBr)OCC(Br)CBr (stereo not given) | inactive | 
20 | CCOC(=O)c1ccccc1N | inactive | 

Row | Structure (SMILES) | outcome | AC50
21 | O=S(=O)(F)C(F)(F)C(F)(F)C(F)(F)C(F)(F)C(F)(F)C(F)(F)C(F)(F)C(F)(F)F | inactive | 
22 | CCOP(=S)(S)OCC | inactive | 
23 | CCCCc1ccccc1 | inactive | 
24 | O=[N+]([O-])c1ccc(Cl)c(Cl)c1 | inactive | 
25 | O=P(Oc1ccccc1)(Oc1ccccc1)Oc1ccccc1 | inactive | 
26 | Cc1ccc(O)cc1C | inactive | 
27 | O=NN1CCCC1 | inactive | 
28 | [N-]=[N+]=[N-] | inactive | 
29 | FC(F)(F)c1ccc(Cl)cc1 | inactive | 
30 | CCCCN(CCCC)SN(C)C(=O)Oc1cccc2c1OC(C)(C)C2 | inactive | 
31 | CNC(=O)Oc1ccc(N(C)C)c(C)c1 | inactive | 
32 | Cc1c([N+](=O)[O-])cc2c(c1[N+](=O)[O-])C(C)(C)CC2(C)C | inactive | 
33 | Nc1ccc2ccccc2c1 | inactive | 
34 | O=C(O)C(F)(F)OC(F)(F)C(F)(F)OC(F)(F)C(=O)O | inactive | 
35 | CCNc1nc(Cl)nc(NC(C)(C)C)n1 | inactive | 
36 | CCCCC(CC)COP(=O)(Oc1ccccc1)Oc1ccccc1 (stereo not given) | inactive | 
37 | O=C(O)C(F)(F)C(F)(F)C(=O)O | inactive | 
38 | Cc1ccc2c(c1N)C(=O)c1ccccc1C2=O | inactive | 
39 | C=CC(=O)OCC(CC)(COC(=O)C=C)COC(=O)C=C |  | 22 µM (active)
40 | c1nc[nH]n1 | inactive | 
